D2 PAM-1: potentiates the human D2 dopamine receptor allosterically; DiscoveRx D2 beta-arrestin cells, luminescence, 90 min; 100% = 57 uM dopamine signal; potentiation, % (test concentration not listed); 0.23% of 360,000 active; AID 624464; in the data active means potentiation above about 50%; inconclusive means mostly about 30% to 49%
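PathHunter D2 cells, attached overnight at 37 deg C, received compound in DMSO plus dopamine at EC20 (50 nM final) for 90 min at 37 deg C. Beta-arrestin recruitment was read as luminescence after 1 h with detection reagent at ambient temperature.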
D2 ag-1: agonists of human D2 dopamine receptor (beta-arrestin); DiscoveRx PathHunter D2 beta-arrestin, luminescence, 90 min; 100% = 57 uM dopamine signal; 0.084% of 360,000 active; activation, % (concentration not given with the values); P14416; AID 624465; in the data active means activation above about 40%; inconclusive means between about 15% and that limit
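Agonist mode: compounds alone added to overnight-plated D2 PathHunter cells for 90 min at 37 C, with 57 uM final dopamine (EC100) defining full response. Beta-arrestin recruitment detected by chemiluminescent reagent, read after 1 h at ambient temperature.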
D2 ag-2: agonists of human D2 dopamine receptor. P14416. HEK293 T-REx D2 cells, calcium flux agonist mode. activation, % at 2 µM. 0.53% of 340,000 active;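 active means activation over 3 SD above normal in the single-dose calcium agonist read, cut at about 30% in these data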; further: 0% is about no effect
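HEK293 Trex D2 cells, tetracycline-induced, o/n 30 C 5% CO2; no-wash Ca dye, RT 30–90 min; 10-cycle baseline, 23 nl cpd added, kinetic Ca read 180 s; agonist hits = positive Ca response.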
D2 antagonist: antagonizes the human D2 dopamine receptor; P14416; HEK293 TREx D2 cells, calcium flux, dopamine EC80; inhibition, % at 10 µM; 2% of 340,000 active; AID 485344; in the data active means inhibition above about 30%; inactive means below that, where a call was filed; further: 0% is about no effect
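Calcium flux kinetic readout in an inducible HEK293 TREx D2 line plated overnight at 30 C. After 180 s compound exposure, an EC80 dopamine challenge follows with another 180 s kinetic read to detect antagonism.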
D2 PAM-2: D2 dopamine receptor (human) potentiation; P14416; HEK293 T-REx D2, calcium flux, EC20 dopamine potentiation; potentiation, % at 10 µM; 0.34% of 340,000 active; AID 485347;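 active means potentiation over 3 SD above the plate norm, cut at about 30% in these data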; further: 0% is about no effect
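Using a no-wash calcium dye in inducible, force-coupled HEK293 Trex cells expressing D2, we tracked fluorescence each second for 180 s after compound, then for 180 s after EC20 dopamine to detect augmented signalling.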
D3 arrestin ag: confirmation of human D3 dopamine receptor agonists, beta-arrestin | Potency, µM (titrated, usually from 76.9 µM), without a hit: at the highest dose activation, most hits filed as activators | 4% of 2,300 active | DiscoveRx D3 beta-arrestin cells, luminescence, 90 min | shares compounds with D2 ag-2;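 further: potency means the concentration at half of the fitted maximal effect; 100% = dopamine control response; nearly all actives have a fitted effect of over 70% in size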
Target sequence (P35462 whole entry, looked up): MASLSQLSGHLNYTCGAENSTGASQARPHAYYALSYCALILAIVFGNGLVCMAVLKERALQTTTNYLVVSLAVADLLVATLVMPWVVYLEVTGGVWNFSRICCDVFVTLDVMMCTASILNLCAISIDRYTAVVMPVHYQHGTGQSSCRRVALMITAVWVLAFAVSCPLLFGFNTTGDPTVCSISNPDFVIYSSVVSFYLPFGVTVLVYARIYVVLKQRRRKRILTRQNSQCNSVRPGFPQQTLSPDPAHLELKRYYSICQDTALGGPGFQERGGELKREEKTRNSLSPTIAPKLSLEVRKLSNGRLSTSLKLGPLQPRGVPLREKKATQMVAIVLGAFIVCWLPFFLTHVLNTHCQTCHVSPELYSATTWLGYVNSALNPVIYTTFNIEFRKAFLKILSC
D2 ag-3: counter-screen for D3 agonists: human D2 dopamine receptor agonism; shares compounds with D2 ag-2; DiscoveRx PathHunter D2 beta-arrestin, luminescence, 90 min; response scale: percent relative to full dopamine signal; Potency, µM (doses to about 76.9 µM), for the others: at the top dose activation, usual class: activators; 5.9% of 2,300 active; AID 720507; further: potency means the concentration at half of the fitted maximal effect; % of control where 0% means no effect; nearly all actives have a fitted effect of over 70% in size
The depositor's hits bear a star; ? = inconclusive; . = no result shown; ! = a repeat was not active. Shown are actives, neighbours in structure and some others; about 2.4% of the full set was active somewhere. Unless noted, the call rests on the fitted dose curve; in most records, active means well fitted activation curve with a large enough effect; inconclusive means small, poorly fitted or top-dose-only effect; inactive means flat fitted curve, though single readings scatter.

SMILES | D2 PAM-1 | D2 ag-1 | D2 ag-2 | D2 antagonist | D2 PAM-2 | D3 arrestin ag | D2 ag-3
COc1ccnc(Oc2ccc(F)cc2)c1C(=O)N/C=N/OCc1cccc(F)c1 | -1 | 0 | 3 | 9 | -2 | . | .
CCC(C(=O)N1CCN(Cc2ccc3c(c2)OCO3)CC1)n1nnc2ccccc2c1=O (stereo unspecified) | -16 | -1 | . | . | . | . | .
Cc1nc(C)c(C(=O)NCc2ccc(Cl)cc2)o1 | -13 | 1 | 1 | -18 | -3 | . | .
CCCC(=O)N1CCC1(C)C(=O)Nc1ccc(OC(F)F)cc1 (stereo unspecified) | -8 | 1 | . | . | . | . | .
CCCn1c2ccccc2c2cnn(CC(=O)OC)c(=O)c21 | -12 | -3 | 41* | -9 | 3 | 1% | -1%
CNC(=S)N(CCc1c(C)[nH]c2ccc(OC)cc12)Cc1cccnc1 | -2 | 0 | 0 | 24 | 0 | -14% | -2%
CCN(C(=O)c1nn(-c2ccc(C)cc2)c(=O)c2c1c1ccccc1n2C)c1ccc(F)cc1 | . | . | 1 | . | 4 | . | .
Cc1cccc(N2C(=O)C(Cl)=C(Nc3c(C)n(C)n(-c4ccccc4)c3=O)C2=O)c1C | -18 | 1 | 1 | 4 | -2 | . | .
Cc1cc(S(=O)(=O)Nc2cccc(-c3ccc(N4CCOCC4)nn3)c2)c(C)cc1Cl | . | . | 0 | . | -2 | . | .
CCOC(=O)C1CCN(Cc2ccc(N(C)C)cc2)CC1 | -7 | 2 | 42* | 28 | -19 | -27% | 12%
Cn1c2ccccc2c2cnn(CC(=O)NCCCN3CCN(c4ccccc4F)CC3)c(=O)c21 | -7 | 3 | 69*! | 63* | -24 | 13% | 26%
Cc1ccccc1CN1CCN(CC2CC3C=CC2C3)CC1 (stereo unspecified) | -29 | -3 | -1 | 19 | -24 | . | .
Cc1ccc(Nc2ncnc3c2cnn3-c2ccccc2)c(C)c1 | . | . | 0 | . | 4 | . | .
CCOC(=O)CSc1nc2sc3c(c2c(=O)[nH]1)CCCC3 | -7 | 1 | 0 | 6 | 0 | . | .
CC1=C(C)CC(C(=O)Nc2nccs2)C(C(=O)O)C1 (stereo unspecified) | 5 | -2 | 2 | 2 | 12 | . | .
CC(OC(=O)Cn1cnc2ccccc2c1=O)C(=O)NCc1ccccc1 (stereo unspecified) | -3 | -1 | 49* | 8 | -20 | -8% | -2%
COC(=O)c1cc(C)nc2c1c(=O)nc(SCc1ccccc1C)n2C1CC1 | . | . | 0 | . | 14 | . | .
CCCN(CCC)CCNC(=O)c1cc2c(-c3ccccc3F)nn(C)c2s1 | ? | 67* | 43* | 42* | -16 | -3% | ?
COC(=O)c1cc(C(=O)OCC(=O)NC2CCS(=O)(=O)C2)cc([N+](=O)[O-])c1 (stereo unspecified) | 4 | 2 | 1 | -3 | -3 | . | .
CCN(Cc1ccccc1)S(=O)(=O)c1cn(C)cn1 | -21 | -5 | -1 | 1 | 2 | . | .
CN1CCN(CCCCOc2ccc(F)cc2)CC1 | -10 | -2 | 0 | -8 | 9 | . | .
CC1(C)CC(=O)c2sc(NC(=O)c3cccs3)nc2C1 | 3 | 9 | 52* | -7 | -17 | ? | 15%
CCOc1ccc(-n2nc(CO)c(C(=O)NCCCc3ccccc3)n2)cc1 | . | . | 1 | . | 7 | . | .
Cc1cc(C)n2nc(C(=O)OCC(=O)Nc3ccc(Cl)cc3)nc2n1 | 0 | 1 | . | . | . | . | .
Cc1cc2c(cc1S(=O)(=O)C(C)CC(=O)NC1CCC(C)CC1)OCC(=O)N2 (stereo unspecified) | . | . | 0 | . | 4 | . | .
SMILES | D2 PAM-1 | D2 ag-1 | D2 ag-2 | D2 antagonist | D2 PAM-2 | D3 arrestin ag | D2 ag-3
Cc1c(C)n(C)c2ccc(C(=O)N3CCN(c4ccccc4)CC3)cc12 | 2 | -2 | 1 | . | -6 | . | .
O=C(CSCc1c[nH]c(=O)[nH]c1=O)OCC(=O)c1ccc(Br)cc1 | -12 | -9 | . | . | . | -15% | -7%
Cc1ccc(C)c(OCC(=O)NNC(=O)CCN2CCN(c3ccccc3)CC2)c1 | -13 | 15 | 78* | 80* | -33 | 18% | ?
Cc1ccc(N2CC(c3nnc(NC(=O)c4ccco4)s3)CC2=O)cc1Cl (stereo unspecified) | . | . | -1 | . | -9 | . | .
O=C(Nc1ccon1)c1nc[nH]c1C(=O)N1CCc2ccccc2C1 | -10 | -2 | 0 | -6 | 0 | -1% | -4%
O=C(CN1CCN(c2ccccc2)CC1)Nc1ccc(OCc2ccccc2)cc1 | -19 | 12 | 44* | 55* | -14 | ? | 18%
COc1ccc(C(=O)Nc2ccc(C(=O)OCc3cc(=O)n4nc(C5CC5)sc4n3)cc2)cc1 | . | . | 2 | . | 2 | . | .
CC(=O)NCCC(=O)Nc1cc(S(=O)(=O)N2CCCCC2)ccc1N1CCCCC1 | -5 | 0 | 1 | 15 | -1 | 8% | 1%
Nc1nonc1C(=O)NCCNCc1c(OCc2ccccc2F)ccc2ccccc12 | -14 | 1 | -2 | 16 | -34 | . | .
CCc1nnc(NC(=O)c2ccc(-c3ccc(C(C)=O)cc3)o2)s1 | -2 | 0 | -2 | 11 | -14 | -7% | -1%
CCOC(=O)C(CC(=O)O)NCc1ccco1 (stereo unspecified) | -7 | -3 | 1 | 7 | 12 | . | .
CCOC(=O)C1CCN(Cc2cn(C)nc2-c2ccc(Oc3ccccc3)cc2)CC1 | -5 | 5 | 18 | 20 | -8 | -12% | 9%
COc1cc(C(C)=O)ccc1OCC(O)CN1CCN(c2cc(C)cc(C)c2)CC1 (stereo unspecified) | -4 | 4 | 1 | 58* | -30 | . | .

Screens: PubChem, National Center for Advancing Translational Sciences (NCATS)
